In PubChem BioAssay (Tox21):
A number with no mark means an inactive call. Records with an inconclusive call do not appear. A call without a number means that no potency is given here. Calls of active or inactive are those of the source. Unless noted, the call rests on the fitted dose curve; in most records, active means well fitted curve in the direction sought with a large enough effect in the repeat runs; inconclusive means weak or mixed curves; inactive means no such curve, though single readings can be large; an effect the other way counts as inactive or inconclusive.

What was measured:
[1] = A CellTox Green Cytotoxicity Assay to monitor cytotoxicity in HepG2 cells - 8 hour (AID 1224890); further: nearly all actives have a fitted effect of over 45% in size
In short: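 Using 1536-well format, dye-containing HepG2 suspension was seeded, allowed 5 h at 37 C/5% CO2, dosed by pintool with compounds, positive and negative controls, and imaged for fluorescence across 40 h.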

[2] = qHTS assay to identify small molecule antagonists of the estrogen receptor alpha (ER-alpha) signaling pathway using the BG1 cell line in the presence of 0.1 nM 17-beta-estradiol - cell viability counter screen (AID 1259241); further: nearly all actives have a fitted effect of over 40% in size
In short: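 VM7Luc4E2 cells (endogenous full-length ER-alpha, 4xERE-luciferase), cultured 5 days in charcoal-stripped serum, exposed to compounds with 0.1 nM 17beta-estradiol (final) for 22 hr at 37C. Viability read in same wells as live-cell protease fluorescence after 30 min.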

[3] = qHTS assay to identify small molecule antagonists of the androgen receptor (AR) signaling pathway using the MDA cell line in the presence of 0.5 nM R1881 - cell viability counter screen (AID 1259242); further: nearly all actives have a fitted effect of over 45% in size
In short: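 Viability of MDA-kb2 cells was multiplexed with the luciferase AR readout; after 16 hr with compounds and R1881 at 0.5 nM final, CellTiter-Fluor fluorescence was recorded.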

[4] = biological target: Androgen receptor (Homo sapiens) (UniProt P10275); assay: qHTS assay to identify small molecule antagonists of the androgen receptor (AR) signaling pathway using the MDA cell line in the presence of 0.5 nM R1881 (AID 1259243); further: nearly all actives have a fitted effect of over 50% in size
Sequence of Androgen receptor (Homo sapiens) (P10275 whole entry, looked up): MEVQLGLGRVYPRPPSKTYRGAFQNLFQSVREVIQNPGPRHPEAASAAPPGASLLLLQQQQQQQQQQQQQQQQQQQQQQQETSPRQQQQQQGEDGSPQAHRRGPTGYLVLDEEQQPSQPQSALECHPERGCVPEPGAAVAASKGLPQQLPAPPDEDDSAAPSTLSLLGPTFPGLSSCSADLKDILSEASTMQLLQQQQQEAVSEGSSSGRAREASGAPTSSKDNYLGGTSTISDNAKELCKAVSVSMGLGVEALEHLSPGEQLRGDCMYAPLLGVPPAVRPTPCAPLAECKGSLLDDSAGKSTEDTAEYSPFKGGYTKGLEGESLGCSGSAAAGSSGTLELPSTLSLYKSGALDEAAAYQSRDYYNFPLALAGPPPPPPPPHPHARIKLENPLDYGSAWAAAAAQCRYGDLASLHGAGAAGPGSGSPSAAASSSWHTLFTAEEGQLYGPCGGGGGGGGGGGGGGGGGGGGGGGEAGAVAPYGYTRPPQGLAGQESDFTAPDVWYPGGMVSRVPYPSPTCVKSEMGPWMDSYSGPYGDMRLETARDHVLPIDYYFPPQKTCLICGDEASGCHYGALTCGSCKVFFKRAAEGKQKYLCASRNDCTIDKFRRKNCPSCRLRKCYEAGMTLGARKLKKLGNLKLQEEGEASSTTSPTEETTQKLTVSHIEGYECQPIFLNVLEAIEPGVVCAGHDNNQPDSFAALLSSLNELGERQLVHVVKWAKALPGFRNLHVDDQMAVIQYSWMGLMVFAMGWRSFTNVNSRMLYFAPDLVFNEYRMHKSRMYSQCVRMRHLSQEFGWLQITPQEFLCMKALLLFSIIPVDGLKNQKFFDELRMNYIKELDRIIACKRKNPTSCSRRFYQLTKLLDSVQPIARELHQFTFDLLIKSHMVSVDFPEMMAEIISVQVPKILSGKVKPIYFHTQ
In short: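 Reporter cells cultured without CO2 receive test chemicals, then 0.5 nM R1881 final; after 16 hr at 37C, ONE-Glo is added and light output recorded.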

[5] = biological target: Estrogen receptor (Homo sapiens) (UniProt P03372); assay: qHTS assay to identify small molecule antagonists of the estrogen receptor alpha (ER-alpha) signaling pathway using the BG1 cell line in the presence of 0.1 nM 17-beta-estradiol (AID 1259244); further: nearly all actives have a fitted effect of over 50% in size
Sequence of Estrogen receptor (Homo sapiens) (P03372 whole entry, looked up): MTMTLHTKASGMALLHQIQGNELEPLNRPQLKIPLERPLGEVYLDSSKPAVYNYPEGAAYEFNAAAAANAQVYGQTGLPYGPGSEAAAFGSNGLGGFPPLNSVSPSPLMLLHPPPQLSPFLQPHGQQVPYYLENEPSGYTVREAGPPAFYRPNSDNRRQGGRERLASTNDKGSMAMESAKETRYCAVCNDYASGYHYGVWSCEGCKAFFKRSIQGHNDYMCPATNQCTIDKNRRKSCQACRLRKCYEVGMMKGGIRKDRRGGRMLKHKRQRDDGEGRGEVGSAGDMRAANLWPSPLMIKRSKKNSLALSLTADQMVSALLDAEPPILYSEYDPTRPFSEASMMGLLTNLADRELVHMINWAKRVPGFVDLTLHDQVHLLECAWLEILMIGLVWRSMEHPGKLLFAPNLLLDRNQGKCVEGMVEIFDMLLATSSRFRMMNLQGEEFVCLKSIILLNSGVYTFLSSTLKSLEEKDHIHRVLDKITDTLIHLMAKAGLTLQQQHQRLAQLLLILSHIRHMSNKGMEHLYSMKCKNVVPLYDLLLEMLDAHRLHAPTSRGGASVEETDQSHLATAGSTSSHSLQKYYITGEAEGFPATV
In short: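 Estradiol at 0.1 nM (final) stimulates the endogenous ER-alpha of VM7Luc4E2 cells carrying an ERE-driven luciferase; compounds are co-incubated 22 h at 37C and luciferase output quantified by luminescence.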

[6] = qHTS assay to identify small molecule HDAC inhibitors (AID 1259364);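 further: wild-type HCT-116 cells with endogenous class I/II HDAC activity; top concentration of the series differs between compounds; nearly all actives have a fitted effect of over 45% in size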
In short: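 Read-out: luminescence of HDAC-Glo I/II reagent, 30 min RT, reflecting class I/II deacetylase activity in whole HCT-116 cells pre-exposed 2 h to DMSO-dissolved compounds.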

[7] = qHTS assay to identify small molecule HDAC inhibitors - cell viability counter screen (AID 1259365); further: series mostly up to about 92 µM; nearly all actives have a fitted effect of over 50% in size
In short: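 Wild-type HCT-116 cells, 1,500/well, cultured overnight, then compound-treated 2 h at 37 C. Viability measured as ATP luminescence with CellTiter-Glo after 30 min at room temperature.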

[8] = qHTS assay to identify small molecule agonists of the sonic hedgehog signaling (Shh) pathway - cell viability counter screen (AID 1259366); further: nearly all actives have a fitted effect of over 50% in size
In short: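 NIH/3T3-derived Gli1-Luc reporter cells, 2,000 per well, received compound after 4 h and were treated about 23 h at 37C. Viability measured in the same wells by CellTiter-Fluor fluorescence after 1 h.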

[9] = qHTS assay to identify small molecule antagonists of the sonic hedgehog signaling (Shh) pathway - cell viability counter screen (AID 1259367); further: nearly all actives have a fitted effect of over 55% in size
In short: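 After a 4 hr settling period, 3T3 Gli1-Luc cells were treated with DMSO-dissolved chemicals and conditioned medium, kept 24 hr at 37C in 5% CO2, and assayed for viability by CellTiter-Fluor fluorescence following 1 hr reagent incubation.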

[10] = qHTS assay to identify small molecule agonists of the sonic hedgehog signaling (Shh) pathway (AID 1259368; calls by dose curve;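 further: NIH/3T3-derived 3T3Gli1-Luc cells carrying a stable Gli1-driven firefly luciferase reporter; series mostly up to about 92 µM; nearly all actives have a fitted effect of over 15% in size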)
In short: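 A Gli1 transcriptional response element controlled firefly luciferase in 3T3Gli1-Luc cells. Compounds and a positive control were added 4 hr after plating, and cells were incubated a further 24 hr at 37 C before luminescence detection.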

[11] = qHTS assay to identify small molecule agonists of the androgen receptor (AR) signaling pathway in the presence of an antagonist - cell viability counter screen (AID 1259379);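 further: MDA-kb2 human breast cancer cells carrying an MMTV luciferase reporter; series mostly up to about 92 µM; nearly all actives have a fitted effect of over 25% in size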
In short: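 Seed MDA-kb2 at 3,000 cells/well; incubate 5 hr, 37C, 0% CO2. Add nilutamide to 3.0uM final, then pin compounds at 15 concentrations. Incubate 16 hr. Add CellTiter-Fluor at 15 hr, read fluorescence after 1 hr.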

[12] = qHTS assay to identify small molecule agonists of the estrogen receptor beta (ER-beta) signaling pathway - cell viability counter screen (AID 1259380); further: nearly all actives have a fitted effect of over 30% in size
In short: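 CellTiter-Glo read, 30 min RT, same wells as bla assay; cells ER-beta-UAS-bla HEK293T; 16 hr compound, 37C; medium 2% charcoal-stripped FBS.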

[13] = qHTS assay to identify small molecule antagonists of the estrogen receptor beta (ER-beta) signaling pathway - cell viability counter screen (AID 1259382); further: series mostly up to about 92 µM; nearly all actives have a fitted effect of over 55% in size
In short: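 In this multiplexed counter screen, cells were seeded at 2,000 per well in medium with 2% charcoal-stripped FBS and incubated 6 hr before compound and 1nM final E2 were added. Sixteen hours later, ATP-based luminescence reported viability.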

[14] = biological target: Estrogen receptor (Homo sapiens) (UniProt P03372); assay: qHTS assay to identify small molecule agonists of the estrogen receptor alpha (ER-alpha) signaling pathway in the presence of an antagonist (AID 1259383; calls by dose curve; further: top concentration of the series differs between compounds; nearly all actives have a fitted effect of over 15% in size)
In short: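 Stably transfected VM7Luc4E2 reporter cells, kept 5 days in charcoal-stripped serum, received ICI-182,780 at 10.0nM final before compound addition. Following 22hr incubation at 37C and 5% CO2, luciferase signal was read by luminescence.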

[15] = qHTS assay to identify small molecule phospholipidosis (PLD) inducers (AID 1259344; active means well fitted curve in the direction sought with a large enough effect; an effect the other way counts as inactive or inconclusive)
In short: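 HepG2 cells grown on collagen I take up LipidTOX Red while exposed to compound for 24 h; after fixation they are imaged at 20x and pit metrics are extracted.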

[16] = qHTS assay to identify small molecule antagonists of the sonic hedgehog signaling (Shh) pathway (AID 1259369; calls by dose curve; further: nearly all actives have a fitted effect of over 45% in size)
In short: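 For antagonist detection, the reporter line received test compounds together with conditioned medium, incubated 24hr at 37 C, 5% CO2, then luminescence was recorded following 30min room-temperature luciferase reagent incubation.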

[17] = biological target: Estrogen receptor beta (Homo sapiens) (UniProt Q92731); assay: qHTS assay to identify small molecule agonists of the estrogen receptor beta (ER-beta) signaling pathway (AID 1259377; active means well fitted activation curve with a large enough effect in the signal ratio in the repeat runs, not every such curve was filed as active; the % refers to the signal ratio)
Sequence of Estrogen receptor beta (Homo sapiens) (Q92731 whole entry, looked up): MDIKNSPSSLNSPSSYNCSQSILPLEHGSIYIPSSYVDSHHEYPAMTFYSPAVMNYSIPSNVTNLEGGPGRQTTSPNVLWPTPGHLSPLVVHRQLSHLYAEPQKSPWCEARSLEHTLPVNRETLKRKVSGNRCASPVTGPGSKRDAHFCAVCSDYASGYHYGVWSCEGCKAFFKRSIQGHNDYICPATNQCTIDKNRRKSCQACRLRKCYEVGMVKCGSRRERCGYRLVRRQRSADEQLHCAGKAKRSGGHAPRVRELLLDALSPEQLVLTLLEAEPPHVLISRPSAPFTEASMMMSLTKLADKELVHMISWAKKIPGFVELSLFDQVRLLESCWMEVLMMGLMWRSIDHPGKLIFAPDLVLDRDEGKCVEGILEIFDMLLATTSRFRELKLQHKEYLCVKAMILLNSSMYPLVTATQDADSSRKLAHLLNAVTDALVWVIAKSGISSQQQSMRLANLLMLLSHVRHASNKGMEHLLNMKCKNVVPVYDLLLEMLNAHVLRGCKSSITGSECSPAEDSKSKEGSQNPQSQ
In short: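 ER-beta-UAS-bla HEK293T cells in medium with 2% charcoal-stripped FBS were exposed to compounds for 16 h at 37C. Beta-lactamase reporter activity was read as fluorescence after 2 h with LiveBLAzer B/G FRET substrate at room temperature.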

[18] = biological target: Estrogen receptor beta (Homo sapiens) (UniProt Q92731); assay: qHTS assay to identify small molecule antagonists of the estrogen receptor beta (ER-beta) signaling pathway (AID 1259378; active means well fitted inhibition curve with a large enough effect in the signal ratio in the repeat runs, not every such curve was filed as active; the % refers to the signal ratio)
In short: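 ER-beta-UAS-bla HEK293T (GripTite) cells in 2% charcoal-stripped FBS medium were preincubated 6 hr at 37C, dosed with compound, then stimulated with 1 nM E2 (final) for 16 hr; beta-lactamase reporter read by B/G FRET fluorescence after 2 hr substrate loading.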

[19] = biological target: Androgen receptor (Homo sapiens) (UniProt P10275); assay: qHTS assay to identify small molecule agonists of the androgen receptor (AR) signaling pathway in the presence of an antagonist (AID 1259381; calls by dose curve; further: nearly all actives have a fitted effect of over 15% in size; further: potency means the concentration at half of the fitted maximal effect)
In short: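 Test compounds at 15 concentrations were incubated for 16hr with MDA-kb2 reporter cells in presence of 3.0uM nilutamide (final). Signal: ONE-Glo luciferase luminescence.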

[20] = qHTS assay to identify small molecule agonists or antagonists of the thyroid stimulating hormone receptor (TSHR) signaling pathway - wild type cell line counter screen (AID 1259384; calls by dose curve)
In short: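 Wild-type HEK293 cells were plated 18 h at 37 C/5% CO2, pin-dosed with compound plus Ro20-1724 medium, held 30 min at room temperature, then given cAMP-d2 and anti-cAMP-cryptate; fluorescence was read after 1 h. Fifteen concentrations, triplicate.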

| Structure (SMILES) | outcome [1] | Potency [2] | outcome [3] | Potency [4] | Potency [5] | Potency [6] | outcome [7] | Potency [8] | Potency [9] | outcome [10] | Potency [11] | Potency [12] | outcome [13] | outcome [14] | outcome [15] | Potency [16] | Potency [17] | outcome [18] | Potency [19] | outcome [20] |
| --- | --- | --- | --- | --- | --- | --- | --- | --- | --- | --- | --- | --- | --- | --- | --- | --- | --- | --- | --- | --- |
| O=C1c2ccccc2C(=O)N1CCl | inactive | inactive | inactive | inactive | inactive | inactive | inactive | inactive | inactive | inactive | inactive | inactive | inactive | inactive |  |  |  |  |  |  |
| CC(=O)OC(C)OC(=O)C(C)c1ccc(-c2ccccc2)c(F)c1 (configuration not stated) | inactive | inactive | inactive | inactive | inactive | inactive | inactive | inactive | inactive | inactive | inactive | inactive | inactive | inactive | inactive | inactive | inactive | inactive | inactive | inactive |
| CCCCCCCCCC(C)=O | inactive | inactive | inactive | inactive | inactive | inactive | inactive | inactive | inactive | inactive | inactive | inactive | inactive | inactive |  | inactive | inactive | inactive |  | inactive |
| CCN(CC)CC(=O)Nc1c(C)cccc1C | inactive | inactive | inactive | inactive |  | inactive | inactive | inactive | inactive | inactive | inactive | inactive | inactive |  | inactive | inactive | inactive | inactive |  | inactive |
| CCC(C)NC(N)=O (configuration not stated) | inactive | inactive | inactive | inactive | inactive | inactive | inactive | inactive | inactive | inactive | inactive | inactive | inactive | inactive |  | inactive | inactive | inactive | inactive | inactive |
| Cc1cccc(C)c1NC(=O)c1ccccc1C(=O)O | inactive | inactive | inactive | inactive | inactive | inactive | inactive | inactive | inactive | inactive | inactive | inactive | inactive |  | inactive | inactive | inactive | inactive |  | inactive |
| O=C(CCN1CCN(CCO)CC1)N1c2ccccc2Sc2ccc(C(F)(F)F)cc21 | inactive | inactive | inactive | inactive | inactive | inactive | inactive | inactive |  | inactive | inactive | inactive | inactive | inactive | inactive | inactive |  |  | inactive | inactive |
| Cc1ccc2ccc(Cl)cc2n1 | inactive | inactive | inactive | inactive | inactive | inactive | inactive | inactive | inactive | inactive | inactive | inactive | inactive |  |  | inactive |  |  |  | inactive |
| CC(C)c1ccc2cc(C(C)C)ccc2c1 | inactive | inactive | inactive | inactive | inactive | inactive | inactive | inactive | inactive | inactive | inactive | inactive | inactive | inactive |  | inactive | inactive |  |  | inactive |
| CC(C)C(=O)OCc1cccc(OC(=O)[C@@H]2N3C(=O)[C@@H](NC(=O)Cc4ccccc4)[C@H]3SC2(C)C)c1 | inactive | inactive | inactive | inactive | inactive | inactive |  | inactive | inactive | inactive | inactive | inactive | inactive | inactive |  | inactive | inactive | inactive | inactive | inactive |
| O=C(O)c1cc(Br)c(O)c(Br)c1 | inactive | inactive | inactive | inactive |  | inactive | inactive | inactive | inactive | inactive | inactive | inactive | inactive |  |  | inactive | inactive | inactive |  | inactive |
| Oc1ccccc1-c1nnco1 | inactive | inactive | inactive | inactive | inactive | inactive | inactive | inactive | inactive | inactive | inactive | inactive | inactive | inactive |  | inactive | inactive |  |  | inactive |
| COc1ccc2c(c1)C(=O)N(CCc1ccc(S(=O)(=O)NC(=O)NC3CCCCC3)cc1)C(=O)C2(C)C | inactive | inactive | inactive | inactive | inactive | inactive | inactive | inactive | inactive | inactive | inactive |  | inactive | inactive | inactive | inactive |  |  | 21.1 µM (active) | inactive |
| NC(CO)C(=O)NNCc1ccc(O)c(O)c1O (configuration not stated) | inactive | inactive | inactive | inactive | inactive | inactive | inactive |  | inactive | inactive | inactive | inactive | inactive | inactive | inactive | inactive |  |  | 13.3 µM (active) | inactive |
| CC(C)NCC(O)COc1cccc2[nH]ccc12 (configuration not stated) | inactive | inactive | inactive | inactive |  | inactive | inactive | inactive | inactive | inactive | inactive | inactive | inactive |  | inactive | inactive | inactive | inactive |  | inactive |
